Drawing on paper PMC7826789 (International Journal of Molecular Sciences, 2021), this text covers Kinases covered for six molecules.

For `COc1ccc2c(-c3ccnc(Nc4cccc(OC(F)(F)F)c4)n3)cnn2n1` [GW810372X], the Kinases covered result in the assay with HIPK1 is given as “HIPK1”.

As to `CCOc1ccc2c(-c3ccnc(Nc4cccc(C(F)(F)F)c4)n3)cnn2n1` [GW811761X], the Kinases covered result in the assay on HIPK2 is “HIPK2”; in the assay with HIPK3 it was “HIPK3”.

Consider `COC[C@@H](C)N[C@H]1CC[C@H](Nc2cc(-c3cccc(NCC4(C#N)CCOCC4)n3)c(Cl)cn2)CC1` [NVP-2], for which the Kinases covered result in the assay on HIPK4 was “HIPK4”.

On to `CCCc1cc(N2CCCN(C)CC2)nc2sc3c(N)ncnc3c12` [BI00604564], for which, in the assay with Haspin, the Kinases covered entry is “Haspin”.

For `Cc1cc(NC(=O)c2cccc(NC(=O)/C=C/CN(C)C)c2)ccc1Nc1nccc(-c2cccnc2)n1` [JNK-IN-7], in the assay on ICK, the Kinases covered result was “ICK”.

`CCC(NN(C)C)=C1C(=O)Nc2ccc(C(C)=O)cc21` [BI00036838]: in the assay on ICK, the Kinases covered result is recorded as “ICK”.
